Compounds with a hit are over-represented: about 2.4% of the library has one in this group of screens.
EP2 mod: modulators of human EP2 prostaglandin E2 receptor. induction, % at 25 µM. P43116. EP2-expressing cells, cAMP HTRF FRET, PGE2 co-stimulation. 260,000 compounds, 0.83% hits;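 active = compounds whose cAMP rise, as percent of the full-agonist control response, exceeds 60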;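 note: rat C6 glioma line stably carrying human EP2 under a CMV promoter; the protocol text gives 20 µM as final concentration; 100% = response of wells given 1 µM PGE2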
S1P3 antag-1: antagonists of human S1P3 receptor | CHO S1P3 NFAT-BLA reporter, FRET fluorescence, antagonist mode | AID 485 | inhibition, % at 4.98 µM | 170,000 compounds, 0.27% hits;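 active = inhibition above the plate cutoff, the mean inhibition of test wells on that plate plus 3 SD, cut at about 28% in these data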;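 note: cells challenged with S1P at its EC80 of 0.8 µM; blue over green emission ratio from cleaved BLA substrate after 4 h stimulation; 0% = S1P-stimulated wells and 100% = unstimulated DMSO-only wells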
Target sequence (Q99500 whole entry, looked up): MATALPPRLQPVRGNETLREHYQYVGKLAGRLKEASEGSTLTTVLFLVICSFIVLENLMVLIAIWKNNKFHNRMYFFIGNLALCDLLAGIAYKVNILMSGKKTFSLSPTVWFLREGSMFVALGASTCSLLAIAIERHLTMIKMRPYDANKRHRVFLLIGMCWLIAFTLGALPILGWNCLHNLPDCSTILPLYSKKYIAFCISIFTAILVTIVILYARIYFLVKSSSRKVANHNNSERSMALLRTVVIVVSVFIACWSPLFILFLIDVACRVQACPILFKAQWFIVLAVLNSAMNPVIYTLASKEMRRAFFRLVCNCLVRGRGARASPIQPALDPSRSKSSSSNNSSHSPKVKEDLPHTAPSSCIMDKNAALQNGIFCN
S1P4 agonist: activates the human S1P4 receptor. O95977. S1P4-expressing cell line, agonist reporter assay. 220,000 compounds, 0.35% hits. AID 1509. activation, % at 4.98 µM; in the data active = activation above about 11%;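 note: 0% = DMSO vehicle and 100% = reference agonist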
Target sequence (O95977 whole entry, looked up): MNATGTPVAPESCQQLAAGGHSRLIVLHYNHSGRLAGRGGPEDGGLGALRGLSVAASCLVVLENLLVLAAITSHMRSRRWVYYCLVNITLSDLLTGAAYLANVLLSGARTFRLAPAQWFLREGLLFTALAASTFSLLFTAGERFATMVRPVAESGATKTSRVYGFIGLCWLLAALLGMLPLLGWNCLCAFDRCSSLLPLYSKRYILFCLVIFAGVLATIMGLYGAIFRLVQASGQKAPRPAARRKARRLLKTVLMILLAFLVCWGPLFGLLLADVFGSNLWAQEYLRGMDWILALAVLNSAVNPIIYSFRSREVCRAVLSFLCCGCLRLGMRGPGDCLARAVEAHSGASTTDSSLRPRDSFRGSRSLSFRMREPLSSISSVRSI
PGE2 EP2 inh: EP2 receptor (human) inhibition | P43116 | C6 glioma cells expressing human EP2, cAMP TR-FRET; cells stimulated with saturating PGE2 | inhibition, % at 25 µM | 260,000 compounds, 0.52% hits | AID 1422;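 active = percent inhibition above 40 after rounding to a whole number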;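 note: rat C6 glioma host cells with rolipram phosphodiesterase inhibitor present; the protocol text gives 20 µM as final concentration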
S1P4 antagonist: antagonists of human S1P4 receptor; O95977; S1P4-expressing cells, antagonist mode, reporter read-out; inhibition, % at 4.98 µM; 220,000 compounds, 0.26% hits; AID 1510; in the data active = inhibition above about 29%;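 note: 0% = wells stimulated with agonist and 100% = vehicle wells without agonist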
Insulin prom inh: TRM-6 insulin promoter activity inhibition. TRM-6 cells (human fetal islet line), insulin promoter-eGFP reporter, imaging; reporter expression induced with tamoxifen. inhibition, % at 2 µM. 130,000 compounds, 0.9% hits;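 active = inhibition above the mean plus 3 SD, with well images judged a real hit on visual review, cut at about 60% in these data, passing the limit was not always enough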
S1P3 antag-2: confirmation of human S1P3 receptor antagonists. shares compounds with S1P3 antag-1. CHO S1P3 NFAT-BLA reporter, FRET, antagonist mode. inhibition, % at 4.98 µM. 240 compounds, 30% hits. AID 1429;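 active = inhibition above the hit threshold that was computed for the earlier primary screen, cut at about 30% in these data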;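 note: 0% = S1P-stimulated wells and 100% = unstimulated DMSO-only wells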
EP2 confirm: human EP2 receptor cAMP induction, negative in counter-screens; shares compounds with EP2 mod; calls only at 20 µM (by protocol); 1,300 compounds, 47% hits; AID 1080; C6 glioma EP2 cells, cAMP HTRF induction; plus low (about EC15) PGE2 agonist;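 active = cAMP induction above 50% in the main assay while under 30% in all four parallel counter assays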;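 note: rat C6 glioma cells stably expressing human EP2 receptor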
S1P4 ag conf: confirmation of human S1P4 receptor agonists; 740 compounds, 7% hits; activation, % at 4.98 µM; AID 1523; S1P4 agonist cell-based reporter assay; shares compounds with S1P4 agonist; in the data active = activation above about 12%;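 note: 0% = vehicle and 100% = full reference agonist response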
S1P1 agonist: counter-screen for S1P4 agonists: agonists of human S1P1. S1P1 agonist cell-based assay, activation. shares compounds with S1P4 agonist. 740 compounds, 4% hits. activation, % at 4.98 µM. AID 1563; in the data active = activation above about 21%;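 note: 0% = vehicle wells and 100% = reference agonist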
S1P4 antag conf: human S1P4 antagonism, confirmation; shares compounds with S1P4 antagonist; S1P4-expressing cell line, antagonist mode, reporter read-out; inhibition, % at 4.98 µM; 520 compounds, 71% hits; AID 1524; in the data active = inhibition above about 30%
S1P1 antagonist: human S1P1 antagonism as S1P4 antagonist counter-screen; shares compounds with S1P4 antagonist; cell-based S1P1 antagonist counterscreen, inhibition; inhibition, % at 4.98 µM; 520 compounds, 37% hits; AID 1564; in the data active = inhibition above about 40%;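 note: receptor stimulated with S1P near its EC80; 0% = agonist stimulated wells and 100% = vehicle only wells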
* marks the source's active call; other numbers are inactive results; i = inactive; · = no result shown; + = active, no number; ! = repeats disagree.

SMILES	EP2 mod	S1P3 antag-1	S1P4 agonist	PGE2 EP2 inh	S1P4 antagonist	Insulin prom inh	others
Cc1ccc(CN2C(=O)CN=C(c3ccccc3)c3ccccc32)cc1	67.6*	11.2	0.3	5.2	-1.8	0.0	EP2 confirm=i
O=C(O)C(Oc1nc(=S)[nH]c(=S)[nH]1)(c1ccc(Cl)cc1)c1ccc(Cl)cc1	8.5	·	·	49.7*	·	·
COc1cc2c(cc1OC)[C@]13CCN4CC5=CCO[C@@H](CC(=O)O)[C@H]([C@H]5C[C@H]41)[C@@H]3N2	17.9	·	·	36.9	·	·
CCCc1ccc(CN2C3CCC2CC(O)(c2nccn2C)C3)s1 (stereo not given)	-1.4	·	·	4.8	·	·
CNc1ccc2oc(C[C@H]3O[C@@]4(CC[C@H]3C)O[C@H]([C@H](C)C(=O)c3ccc[nH]3)[C@H](C)C[C@H]4C)nc2c1C(=O)O	56.9	·	·	70.9*	·	·
CC(=O)Oc1c2c(c(CC=C(C)C)c3c1C(=O)C1=C[C@@H]4CC5C(C)(C)OC(C/C=C(\C)C(=O)O)(C4=O)[C@@]15O3)OC(C)(CCC=C(C)C)C=C2 (stereo not given in full)	6.8	·	·	27.1	·	·
C#CCOc1ccccc1CN1C2CCC1CC(O)(c1ccccc1F)C2 (stereo not given)	-34.6	·	·	5.7	·	·
C[C@]12CCC(=O)C=C1CCC1C2CC[C@@]2(C)C1CC[C@@H]2O (stereo not given in full)	73.0*	·	·	3.8	·	·	EP2 confirm=+
CC1CCC(NC(=O)CN2C3CCC2CC(O)(c2ccco2)C3)CC1 (stereo not given)	-31.9	·	·	·	·	·
COc1cc2c(cc1OC)[C@@]13CCN4CC5=CCO[C@H]6CC(=O)N2[C@H]1[C@H]6[C@H]5C[C@H]43	0.6	-43.4	-4.3	15.0	-2.6	-59.1
COc1ccc(-n2c(/C=C/c3ccccn3)nc3ccccc3c2=O)cc1	-1.5	·	·	11.8	·	·
COc1ccc(OCC(=O)N2CCN(Cc3ccc(OC)c(OC)c3)CC2)cc1	12.6	·	·	7.5	·	·
Nc1ccc(Br)cc1C(=O)c1ccccc1	83.1*	-10.8	-0.7	2.3	-17.1	-44.4	EP2 confirm=+
C[C@H]1CCC/C=C/C2C[C@H](O)CC2[C@H](O)/C=C/C(=O)O1 (stereo not given in full)	16.1	45.7*	-0.9	16.7	51.5*	-304.6	S1P3 antag-2=16.1;S1P4 antag conf=97.3*;S1P1 antagonist=27.9
COc1ccc(-n2c(SCCN3CCCCC3)nc3ccccc3c2=O)cc1	-7.8	·	·	8.1	·	·
N#Cc1ccccc1Cn1cc(C(=O)c2cccs2)c2ccccc21	29.4	6.2	-0.1	14.6	13.7	-54.7
O=C(c1cccs1)c1cn(Cc2ccccc2Cl)c2ccccc12	73.7*	·	0.5	8.5	-12.6	44.4	EP2 confirm=i
C=C1C(=O)O[C@@H]2C[C@@H](C)[C@@H]3C=CC(=O)[C@@]3(C)[C@@H](OC(=O)CC(=O)O[C@H]3[C@@H]4C(=C)C(=O)O[C@@H]4C[C@@H](C)[C@@H]4C=CC(=O)[C@]43C)[C@H]12	-43.9	·	·	166.3*	·	·
N#CC1=C(N)Oc2c(c(=O)oc3ccccc23)C1c1ccc2c(c1Cl)OCO2 (stereo not given)	-5.8	·	·	6.0	·	·
CC[C@@H]1C(=O)OC[C@@H]1Cc1cncn1C	79.7*!	-8.8	1.5	16.3	-19.2	50.0	EP2 confirm=i
CCNC(=O)NC(=O)C(C)OC(=O)c1c(C)nn(Cc2ccccc2Cl)c1Cl (stereo not given)	26.1	0.9	30.8*	5.0	-40.9	-56.0	S1P4 ag conf=43.5*;S1P1 agonist=-0.2
Cc1cccc(-n2c(C)nc3c(Cl)cc(Cl)cc3c2=O)c1	9.6	·	·	14.7	·	·
C[C@@H]1CC[C@@H]2N(C1)C[C@@H]1[C@](O)([C@H](O)C[C@]3(O)[C@H]4CC[C@@H]5[C@]6(O)O[C@@]4(C[C@@]13O)[C@@]5(C)CC[C@H]6O)[C@@]2(C)O	11.3	·	·	47.8*	·	·
COc1ccc(N=Cc2c(O)n(-c3ccc(C)cc3)c(=O)[nH]c2=O)cc1	-15.6	30.0*	1.9	3.7	-10.2	83.3*	S1P3 antag-2=-10.8
CCCCCn1c(=O)c(C(=O)NCc2ccco2)c(O)c2ccccc21	58.0	-0.2	1.1	5.2	-11.6	·
SMILES	EP2 mod	S1P3 antag-1	S1P4 agonist	PGE2 EP2 inh	S1P4 antagonist	Insulin prom inh	others
CCCCn1c(=O)c(C(=O)NCc2ccncc2)c(O)c2ccccc21	62.5*	-30.5	-1.4	17.2	-8.3	-24.2
Nc1ccc(Cl)cc1C(=O)c1ccccc1Cl	67.4*	-0.8	2.8	12.7	-1.7	-433.3	EP2 confirm=+
C[N+](C)(C)CC1Cc2ccccc2O1 (stereo not given)	-8.0	·	·	4.7	·	·
CCCCCCn1c(=O)c(C(=O)Nc2ccncc2)c(O)c2ccccc21	·	1.1	·	·	·	·
COc1ccc(Cc2nccc3cc(OC)c(OC)cc23)cc1OC	3.8	28.5*	2.7	14.5	-17.8	-54.5	S1P3 antag-2=16.1
COc1cc2c(cc1OC)[C@]13CC[N@+]4(C)CC5=CCO[C@@H]6CC(=O)N2[C@@H]1[C@@H]6[C@@H]5C[C@]34O	27.4	·	·	41.5*	·	·
CC[C@H]1C(=O)OC[C@@H]1Cc1cncn1C	13.4	·	·	5.9	·	·
CC(=O)C1CC[C@H]2C3CC[C@H]4C[C@H](O)CC[C@]4(C)C3CC[C@]12C (stereo not given in full)	50.1	·	·	18.5	·	·	EP2 confirm=i
O=C(O)c1cccc([As]=[As]c2cccc(C(=O)O)c2)c1 (stereo not given)	26.6	·	·	42.1*	·	·
CC(=O)[C@H]1CC[C@H]2[C@@H]3CC[C@H]4C[C@H](O)CC[C@]4(C)[C@H]3C(=O)C[C@]12C	18.0	0.3	-1.6	17.0	2.4	19.1
CCCCn1c(=O)c(C(=O)NCc2ccco2)c(O)c2ccccc21	67.4*	-4.3	-1.4	5.4	3.4	9.1	EP2 confirm=+
Cc1nn(Cc2ccccc2)c(Cl)c1C(=O)Nc1ccc(OC(F)(F)F)cc1	-63.3	-12.7	-0.9	10.0	-10.9	-112.5
CCN1CC2(C)CC[C@H](OC)[C@]34C2[C@H](O)C2(OCO[C@@]25C[C@H](OC)[C@H]2C[C@]3(O)C5[C@H]2O)C14	-3.7	·	·	9.1	·	·

Screens (PubChem BioAssay)
